High-throughput results: PubChem, National Center for Advancing Translational Sciences (NCATS)
MCF10A rerep: A quantitative high throughput screen for small molecules that induce DNA re-replication in MCF 10a normal breast cells; MCF 10A DNA re-replication, Hoechst nuclear intensity, 48 h; Potency, µM (doses to about 46.1 µM), without a hit: top-dose activity, positive = re-replication, usual class: activators; 350,000 tested, 2.9% active; AID 624296, 2012; note: % of control where 0% means no effect; nearly all actives have a fitted effect of over 50% in size
ELG1 repair inh: qHTS screen for small molecules that inhibit ELG1-dependent DNA repair in human embryonic kidney (HEK293T) cells expressing luciferase-tagged ELG1. HEK293T ELG1-luciferase reporter, luminescence, 16 h; DNA damage induced by 5-fluorouridine. Potency, µM (titrated, usually from 46.1 µM), for inactives: at the highest dose activity change, negative = inhibition, hits mostly inhibitors. 330,000 tested, 2.3% active; note: % is set by controls: 0 for no effect and ±100 for the full control effect; nearly all actives have a fitted effect of over 55% in size
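Overnight (16 hr) co-exposure of 2,000 cells/well to 5-fluorouridine and compound at 37 °C preceded detection. Luciferase was quantified via ONE-Glo luminescence; loss of signal denotes inhibition.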
SW480 rerep: A quantitative high throughput screen for small molecules that induce DNA re-replication in SW480 colon adenocarcinoma cells. SW480 DNA re-replication, Hoechst DNA content imaging, 48 h. Potency, µM (titrated, usually from 46.1 µM), for the others: top-dose re-replication activation, usual class: activators. 340,000 tested, 1.8% active. AID 624297, 2012; note: % of control where 0% means no effect; nearly all actives have a fitted effect of over 55% in size
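Quantitative HTS format with DMSO vehicle controls; 48 hr drug incubation at 37 C, then 40 min Hoechst staining and scanning imager measurement at 405 nm excitation.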
KB-V1 MDR tox: qHTS assay for MDR1-selective chemotherapeutics: Primary screen using the drug-selected MDR subline cells KB-V1; KB-V1 MDR cells viability, CellTiter-Glo, 72 h; Potency, µM (highest dose often 46.1 µM), most hits filed as cytotoxic; 400,000 tested, 3.4% active; note: % is set by controls: 0 for no effect and ±100 for the full control effect; nearly all actives have a fitted effect of over 60% in size
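Readout: CellTiter-Glo luminescence, 10 min after addition. Cells: KB-V1 MDR subline, 72 h at 37 degrees C with compound. Analysis: corrected, normalized data fitted to concentration-effect curves.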
KB-3-1 tox: qHTS assay for MDR1-selective chemotherapeutics: Primary screen using the parental adenocarcinoma cell KB-3-1; KB-3-1 viability, CellTiter-Glo ATP luminescence, 72 h; Potency, µM (series often up to 46.1 µM), hits mostly cytotoxic; 400,000 tested, 1.4% active; note: % is set by controls: 0 for no effect and ±100 for the full control effect; nearly all actives have a fitted effect of over 60% in size
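Using CellTiter-Glo luminescence, growth of non-resistant KB-3-1 adenocarcinoma cells is assessed 72 h after pin-tool compound addition at 37 °C. Normalized responses across the concentration series yield fitted curves.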
The depositor's hits bear a star; [ ] = another dose, or the depositor's remark. Sampled rows, rich in hits. Any-hit rate of the full collection: about 8.1%. Calls come from the whole dose curve; as a rule, active = well fitted curve in the direction sought with a large enough effect; inconclusive = small, poorly fitted or top-dose-only effect, or another doubt; inactive = no such curve, though single readings can be large; an effect the other way counts as inactive or inconclusive. Potency is the fitted concentration of half-maximal effect.

For CCOc1ccc(Nc2cc(C)nc3ccc(C)cc23)cc1 the results were MCF10A rerep 1.8%, SW480 rerep -5.0%, KB-V1 MDR tox inconclusive and KB-3-1 tox inconclusive.
For CCOc1ccc(CCNC(=O)c2ccc3c(=O)n4c(nc3c2)CCCCC4)cc1 the results were MCF10A rerep inconclusive, ELG1 repair inh 16.4µM*, SW480 rerep inconclusive, KB-V1 MDR tox inactive and KB-3-1 tox inactive.
COC(=O)c1ccccc1NC(=S)N(Cc1ccc2c(c1)OCO2)Cc1cc2cc(C)ccc2[nH]c1=O was read as MCF10A rerep -7.2%, ELG1 repair inh 6.51µM*, SW480 rerep 4.5%, KB-V1 MDR tox inactive and KB-3-1 tox inactive.
`Cc1ccc(-n2cnc3c(sc4nccc(N(C)C)c43)c2=O)cc1` gave MCF10A rerep 9.6%, ELG1 repair inh 10µM*, SW480 rerep -7.4%, KB-V1 MDR tox inconclusive and KB-3-1 tox inactive.
O=CN1CCN(C(=O)c2cc3cc(Cl)ccc3[nH]2)CC1 was read as MCF10A rerep inconclusive, ELG1 repair inh -3.6%, SW480 rerep 5.17µM*, KB-V1 MDR tox inactive and KB-3-1 tox inactive.
For CCOc1ccc(C(=O)Nc2ccc(NC(=O)c3ccccc3)cc2)cc1Br the results were MCF10A rerep 0.6%, ELG1 repair inh 3.8%, SW480 rerep -38.4%, KB-V1 MDR tox inactive and KB-3-1 tox inactive.
For CCN(CC)S(=O)(=O)c1ccc(NC(=O)c2ccc(OCC3CCCO3)cc2)cc1 (configuration not stated) the results were MCF10A rerep inconclusive, ELG1 repair inh inconclusive, SW480 rerep -18.1%, KB-V1 MDR tox 14.6µM* and KB-3-1 tox inactive.
For O=C(Nc1cccc(NC(=O)c2ccco2)c1)c1ccc2c(c1)OCO2 the results were MCF10A rerep -25.8%, ELG1 repair inh -24.8%, SW480 rerep 0.4%, KB-V1 MDR tox 12.6µM* and KB-3-1 tox inactive.
O=C(N/N=C/c1cn(-c2ccccc2)nc1-c1cccnc1)c1cccnc1 was read as MCF10A rerep -7.8%, ELG1 repair inh inconclusive, SW480 rerep 0.9%, KB-V1 MDR tox inactive and KB-3-1 tox inactive.
Cn1c(=O)c2c(nc(CN3CCN(Cc4ccccc4)CC3)n2CCN2CCOCC2)n(C)c1=O was read as MCF10A rerep 3.8%, ELG1 repair inh 0.6%, SW480 rerep -7.2%, KB-V1 MDR tox inactive and KB-3-1 tox inactive.
Cc1ccccc1C1=NC(C(F)(F)F)(C(F)(F)F)c2c(n(C)c(=O)n(C)c2=O)N1 was read as MCF10A rerep 7.5%, ELG1 repair inh inconclusive, SW480 rerep -7.0%, KB-V1 MDR tox 16.4µM* and KB-3-1 tox inconclusive.
CC1(C)CC(N2CCN(Cc3ccccc3)CC2)=CC(=[N+]2CCCCC2)C1 was read as MCF10A rerep -31.1%, ELG1 repair inh 0.731µM*, SW480 rerep -37.7%, KB-V1 MDR tox inactive and KB-3-1 tox 1.46µM*.
`NS(=O)(=O)c1ccc(N2N=C(c3ccccc3)CC2c2ccccc2Cl)cc1` (configuration not stated) gave MCF10A rerep 3.26µM*, ELG1 repair inh 7.0%, SW480 rerep 4.61µM*, KB-V1 MDR tox inactive and KB-3-1 tox inactive.
For C=C(C)CSc1cc(C)c(C#N)c2nc3ccccc3n12 the results were MCF10A rerep 5.8µM*, ELG1 repair inh inconclusive, SW480 rerep inconclusive, KB-V1 MDR tox inactive and KB-3-1 tox inactive.
COc1ccccc1N1CCN(/N=C/c2cc([N+](=O)[O-])ccc2Cl)CC1 was read as MCF10A rerep 0.581µM*, ELG1 repair inh -29.8%, SW480 rerep -79.4%, KB-V1 MDR tox inactive and KB-3-1 tox inactive.
`O=C(COc1ccccc1Cc1ccccc1)Nc1cccnc1` gave MCF10A rerep 11.8%, ELG1 repair inh inconclusive, SW480 rerep -6.3%, KB-V1 MDR tox inactive and KB-3-1 tox inactive.
`CCN(C[C@H]1N[C@@](CC)(C(=O)OC)[C@H]2C(=O)N(Cc3ccccc3)C(=O)[C@@H]12)C(=O)c1ccccc1` gave MCF10A rerep 10.6%, ELG1 repair inh 20.6µM*, SW480 rerep 28.3%[9.22 µM], KB-V1 MDR tox inactive and KB-3-1 tox inactive.
For O=C(/C=C/c1ccco1)Nc1ccc(Cl)c(S(=O)(=O)N2CCOCC2)c1 the results were MCF10A rerep -1.7%, ELG1 repair inh 16.4µM*, SW480 rerep -18.3%, KB-V1 MDR tox inconclusive and KB-3-1 tox inconclusive.
COc1cccc(NC(=O)/C=C/c2ccco2)c1 was read as MCF10A rerep 16.7%, ELG1 repair inh inconclusive, SW480 rerep -6.9%, KB-V1 MDR tox inconclusive and KB-3-1 tox inactive.
Screening CCC(=O)N1CCc2cc(Br)cc(S(=O)(=O)CCC(=O)NCc3ccc(F)cc3)c21 returned KB-V1 MDR tox inactive and KB-3-1 tox inactive.
`CCOc1ccccc1N(CC(=O)NC(C)(C)C)C(=O)c1ccc(CN2CCOCC2)o1` gave MCF10A rerep inconclusive, ELG1 repair inh 0.8%, SW480 rerep -2.9%, KB-V1 MDR tox 14.6µM* and KB-3-1 tox inactive.
For CCN(c1ccccc1)S(=O)(=O)c1cc(NC(=O)Nc2ccccc2C#N)ccc1Cl the results were MCF10A rerep 2.8%, ELG1 repair inh 20.6µM*, SW480 rerep -10.7%, KB-V1 MDR tox inactive and KB-3-1 tox inactive.
`CCOC(=O)c1cc(C#N)c(SC(C(=O)N2CCCCC2)c2ccccc2)nc1C` (configuration not stated) gave KB-V1 MDR tox inactive and KB-3-1 tox inactive.
`c1c[nH]c(C2CCN(c3ncc(-c4ccc5c(c4)OCCCO5)s3)CC2)n1` gave KB-V1 MDR tox inactive and KB-3-1 tox inactive.
`Cc1ccc(S(=O)(=O)c2nnn3c2nc(NCc2ccccc2Cl)c2sccc23)cc1` gave KB-V1 MDR tox inactive and KB-3-1 tox inactive.
`CCC(=O)Nc1c(C#N)c2nc3ccccc3nc2n1C1CCCCC1` gave MCF10A rerep inconclusive, ELG1 repair inh -7.5%, SW480 rerep inconclusive, KB-V1 MDR tox inactive and KB-3-1 tox inactive.
Screening CCOC(=O)c1c(N)n(-c2ccc(CC)cc2)c2nc3ccccc3nc12 returned KB-V1 MDR tox inactive and KB-3-1 tox inactive.
Screening c1ccc(CCNc2ccc3ncc(-c4cccc5ccccc45)n3n2)nc1 returned KB-V1 MDR tox 13µM* and KB-3-1 tox inactive.
O=C(c1ccc(Cl)cc1)N1CCN(S(=O)(=O)/C=C/c2ccccc2)CC1 was read as MCF10A rerep -1.9%, ELG1 repair inh inconclusive, SW480 rerep -23.6%, KB-V1 MDR tox inactive and KB-3-1 tox 23.1µM*.
